Laboratory results: PubChem BioAssay

How the values were obtained:
[1] = tested on: Human papillomavirus type 1a protein E7 (residues 44-93); experiment: HPV1a E7 fragment binders on microarrays, primary screen, biochemical, small-molecule microarray, residues 44-93, 635 nm fluorescence (AID 1108); settings: small-molecule microarray binding, fluorescence 635 nm; higher = more signal;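 further: E7 fragment applied at 1 µg/mL in TBST for 1 h at 4 C; score combines spot fluorescence with its signal to noise ratio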
[2] = modulators of HCV replicon luciferase signal, primary screen, HCV replication inhibitor project, Huh7 cells, luciferase reporter (AID 1109); settings: 48 h, higher = more signal;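 further: huh7 hepatoma cells harbouring a luciferase neomycin HCV replicon reporter; luciferase luminescence as measure of HCV replicon replication; test concentration not given here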
[3] = biological target: Left-right determination factor 2 (Homo sapiens) (UniProt O00292); experiment: LEFTY2 binders on small-molecule microarrays, primary screen, biochemical, small-molecule microarray, 635 nm fluorescence scan (AID 1110); settings: LEFTY2 binding, higher = more signal
Sequence of Left-right determination factor 2 (Homo sapiens) (O00292 whole entry, looked up): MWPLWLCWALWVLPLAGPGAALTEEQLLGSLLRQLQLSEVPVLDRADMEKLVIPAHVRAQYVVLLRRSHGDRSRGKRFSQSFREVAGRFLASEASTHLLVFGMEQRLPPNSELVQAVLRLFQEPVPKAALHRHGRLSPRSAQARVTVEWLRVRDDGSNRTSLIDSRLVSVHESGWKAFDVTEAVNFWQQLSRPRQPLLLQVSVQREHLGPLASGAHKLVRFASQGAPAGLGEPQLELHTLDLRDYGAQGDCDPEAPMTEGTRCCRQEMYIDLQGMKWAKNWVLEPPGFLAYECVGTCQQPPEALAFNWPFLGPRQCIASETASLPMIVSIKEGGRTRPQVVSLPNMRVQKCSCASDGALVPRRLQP

[4] = biological target: Calmodulin-1 (Homo sapiens) (UniProt P0DP23); experiment: CALM1 binders on microarrays, EGTA buffer, profiling panel, biochemical, small-molecule microarray, Cy5-labelled CALM1 (AID 1111); settings: Cy5-CALM1 binding fluorescence, higher = more signal;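 further: labelled calmodulin applied in Tris saline Tween buffer holding calcium plus EGTA and DTT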
[5] = biological target: Calmodulin-1 (Homo sapiens) (UniProt P0DP23); experiment: calcium-bound CALM1 binders on microarrays, profiling panel, artefact control for SMM control-protein annotation, biochemical, small-molecule microarray, Cy5-labelled CALM1, plus calcium (AID 1112); settings: Cy5-CALM1 binding fluorescence, higher = more signal;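 further: score merges spot fluorescence with signal to noise from triplicate slides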
[6] = small-molecule microarray binders of probe aWnt5a, primary screen, biochemical, biotinylated probe, 635/667 nm fluorescence (AID 1113); settings: higher = more signal;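 further: score merges 667 nm fluorescence intensity with signal-to-noise per printed feature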
[7] = small-molecule microarray binders of probe aShh, primary screen, biochemical, biotinylated probe, 635/667 nm fluorescence (AID 1114); settings: higher = more signal;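 further: probe is biotin-labelled aShh protein from a stem cell growth factor screen; measures binding of labelled protein to compounds printed on the slide; score merges feature fluorescence at 667 nm with signal-to-noise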
[8] = small-molecule microarray binders of probe aNog, primary screen, biochemical, biotinylated probe, 635/667 nm fluorescence (AID 1115); settings: higher = more signal;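 further: probe is biotinylated aNog protein used at 0.15 µg/mL for 1 h at 4 C; z-score combines 667 nm fluorescence of each spot with its signal to noise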
[9] = biological target: Torsin-1A-interacting protein 1 (Homo sapiens) (UniProt Q5JTV8); experiment: LAP1 binders from COS7 cell lysate, primary screen, small-molecule microarray, 635/667 nm fluorescence (AID 1116); settings: COS7-hLAP1 lysate binding, 635 nm fluorescence, higher = more signal
Sequence of Torsin-1A-interacting protein 1 (Homo sapiens) (Q5JTV8 whole entry, looked up): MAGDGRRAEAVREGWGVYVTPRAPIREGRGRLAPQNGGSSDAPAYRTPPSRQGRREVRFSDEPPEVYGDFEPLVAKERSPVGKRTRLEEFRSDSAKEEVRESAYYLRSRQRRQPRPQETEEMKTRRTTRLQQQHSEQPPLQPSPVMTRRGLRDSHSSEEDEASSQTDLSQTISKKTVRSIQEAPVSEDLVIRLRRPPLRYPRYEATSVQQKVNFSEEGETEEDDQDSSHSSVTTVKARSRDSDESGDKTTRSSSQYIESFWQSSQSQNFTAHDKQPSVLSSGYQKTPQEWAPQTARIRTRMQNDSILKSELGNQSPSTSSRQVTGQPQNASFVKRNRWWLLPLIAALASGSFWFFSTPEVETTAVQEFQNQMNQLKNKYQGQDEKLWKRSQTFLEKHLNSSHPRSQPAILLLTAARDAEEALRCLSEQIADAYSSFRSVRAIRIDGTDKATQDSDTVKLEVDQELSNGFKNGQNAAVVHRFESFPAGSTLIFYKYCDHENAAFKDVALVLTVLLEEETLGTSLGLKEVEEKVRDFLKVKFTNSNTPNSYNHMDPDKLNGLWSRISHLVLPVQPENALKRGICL

[10] = biological target: Alpha-bungarotoxin (Bungarus multicinctus) (UniProt P60615); experiment: alpha-bungarotoxin binders on microarray, profiling panel, artefact control for SMM control protein annotation, biochemical, small-molecule microarray, Alexa647 label, 635/667 nm fluorescence (AID 1117); settings: alpha-BTX-A647 binding fluorescence, higher = more signal
Sequence of Alpha-bungarotoxin (Bungarus multicinctus) (P60615 whole entry, looked up): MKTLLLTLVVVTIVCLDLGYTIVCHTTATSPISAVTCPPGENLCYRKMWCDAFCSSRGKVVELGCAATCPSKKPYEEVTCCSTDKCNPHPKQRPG

Row | SMILES | composite z-score [1] | z-score [2] | composite z-score [3] | composite z-score [4] | composite z-score [5] | composite z-score [6] | composite z-score [7] | composite z-score [8] | composite z-score [9] | composite z-score [10]
1 | COCCOC(=O)N1C(=O)[C@@]2(c3cc(C#CCCO)ccc31)[C@H](C(N)=O)[C@H]1C(=O)O[C@H](c3ccccc3)[C@H](c3ccccc3)N1[C@@H]2c1ccc(O)cc1 | -0.48 | 0.11 | -0.142 | -0.0162 | 0.461 | -0.0197 | -0.0035 | 0.0107 | 0.169 | 0.244
2 | COC(=O)C(CC#Cc1ccc2c(c1)[C@]1(C(=O)N2)[C@H](C(=O)Nc2nc3ccccc3s2)[C@H]2C(=O)O[C@H](c3ccccc3)[C@H](c3ccccc3)N2[C@@H]1c1ccccc1OCCO)C(=O)OC | 1.17 | -2.55 | 0.286 | 1.42 | 0.504 | -0.0346 | 0.257 | 0.733 | 1.01 | 2.31
3 | CC(C)(C)OC(=O)CC[C@]1(C(=O)N2CCOCC2)N=C(c2ccc(OCCCO)cc2)O[C@H]1c1ccccc1N=[N+]=[N-] | 1.05 | 2.2 | 0.119 | 0.981 | 0.0644 | -0.0125 | 0.308 | 1.37 | 2.43 | 1.23
4 | CCOC(=O)C[C@H]1[C@H](OC(=O)c2ccccc2-c2ccccc2)[C@@H](NC(=O)CC(C)C)c2cc(OCCCO)ccc2N1C(=O)Cc1ccc(OC)cc1 | -0.0946 | -1.25 | -0.262 | -0.0904 | -0.265 | -0.0953 | 0.199 | -0.326 | 0.784 | -0.213
5 | CC(CO)N1C(=O)[C@@H]2C3C(=O)OCCC/C=C\[C@H]3OC23C=CCN(C(C)(C)C)C(=O)[C@@H]13 (stereo not given in full) | -0.898 | 0.367 | -0.0466 | -0.565 | -0.769 | -0.192 | 0.108 | -0.147 | 0.859 | 0.149
6 | COc1ccc([Si](C)(C)[C@@H]2[C@@H](CC(=O)N3CCC[C@H]3CO)O[C@]3(C(=O)N(c4ccccc4)c4ccccc43)[C@H]2C)cc1 | 1.36 | -0.417 | 0.751 | 0.528 | -0.143 | -0.124 | 0.0328 | -0.0047 | 0.691 | 1.09
7 | C=CCC(OC(C)=O)[C@@H]1[C@@H](N(Cc2cccc3ccccc23)C(=O)c2ccc(-c3ccccc3)cc2)c2cc(OCCCO)ccc2N1C(=O)c1ccc2ccccc2c1 (stereo not given in full) | 0.564 | 0.098 | -0.164 | 0.268 | 0.544 | -0.0196 | -0.0709 | 0.223 | 0.923 | -0.0516
8 | CCCC[C@@H]1C[C@H]1[C@@H](NC(=O)C(C)(C)C)c1ccc(C(F)(F)F)cc1 | 0.946 | -1.71 | -1.61 | 1.18 | 1.3 | -0.203 | 0.102 | 1.52 | 0.473 | -0.0729
9 | CCCCCCc1nc(-c2ccc(OC)nc2)cc2c1[Si](C(C)C)(C(C)C)O[C@H]2c1ccccc1 | -0.103 | -0.657 | 0.28 | -0.0918 | 0.176 | -0.176 | 0.108 | -0.234 | -0.476 | 0.0237
10 | COCCOC(=O)N1C(=O)[C@@]2(c3cc(C#CCNC(N)=O)ccc31)[C@H](C(=O)N1CCN(c3ncccn3)CC1)[C@H]1C(=O)O[C@H](c3ccccc3)[C@H](c3ccccc3)N1[C@@H]2c1ccc(OCCO)cc1 | 1.01 | -0.801 | 0.188 | 0.392 | 0.0615 | 0.0031 | -0.315 | 0.196 | 0.0481 | 1.82
11 | C=CC[C@@]1(C(=O)NCCN2CCOCC2)N=C(c2ccc(OCCCO)cc2)O[C@@H]1c1ccccc1N=[N+]=[N-] | 0.446 | -1.23 | 0.187 | 1.26 | 0.581 | -0.1 | -0.215 | -0.0119 | 1.76 | 0.841
